# Tests used:
# [1] = target: T1, Aspartate--tRNA(Asp/Asn) ligase (Mycobacterium tuberculosis (strain ATCC 25618 / H37Rv)) (UniProt P9WFW3); assay: Assay for Asp RNA synthetase-1 from Mycobacterium tuberculosis; format: functional; design: scale not given: direction of the effect not stated beside the values; conditions: 30 µM; also: in the data most compounds retested in dose-response had high values
# T1 sequence (whole entry): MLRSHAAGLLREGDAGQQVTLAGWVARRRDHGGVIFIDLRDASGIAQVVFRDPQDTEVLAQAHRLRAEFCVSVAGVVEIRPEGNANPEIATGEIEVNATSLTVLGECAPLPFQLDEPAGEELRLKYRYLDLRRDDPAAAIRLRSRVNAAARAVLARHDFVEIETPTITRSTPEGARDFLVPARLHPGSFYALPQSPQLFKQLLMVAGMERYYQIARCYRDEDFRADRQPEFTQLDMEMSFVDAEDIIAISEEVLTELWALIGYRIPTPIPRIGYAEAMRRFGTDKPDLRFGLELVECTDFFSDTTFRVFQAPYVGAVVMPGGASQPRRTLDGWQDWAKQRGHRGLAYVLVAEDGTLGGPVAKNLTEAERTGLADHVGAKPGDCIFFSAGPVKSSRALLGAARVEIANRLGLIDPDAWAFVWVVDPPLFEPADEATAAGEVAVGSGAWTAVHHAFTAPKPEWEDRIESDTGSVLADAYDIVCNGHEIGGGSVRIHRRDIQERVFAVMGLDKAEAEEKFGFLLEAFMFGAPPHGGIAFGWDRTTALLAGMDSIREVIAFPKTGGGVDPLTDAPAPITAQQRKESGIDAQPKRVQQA
# [2] = target: Shiga toxin 2 (Escherichia coli O157:H7) (UniProt P09385+P09386); assay: E. coli 0.157:H7 Shiga Toxin SOP - stx2 screening assay; format: functional; design: scale not given: direction of the effect not stated beside the values; conditions: 30 µM
Compound,Percent Effect [1] [%],Percent Effect [2] [%]
CC(=O)N1CCCN(C(=O)c2ccn(-c3cccc(Cl)c3)n2)CC1,3,5.49
O=C(NCCN1CCOCC1)c1ccc(-n2ccc3ccccc32)s1,3.45,-47.9
CC(O)CN1CCN(C(=O)c2ccc(N(C)C)nn2)CC1 (centres undefined),-6.65,-70.5
CC(O)(CN1CCC2(CC1)OCCO2)c1cccc(C(F)(F)F)c1 (centres undefined),1.23,-7.35
Cn1cc(N2CC3(COCCN(Cc4ccsc4)C3)OCC2=O)cn1 (centres undefined),13.7,-3.88
CCCc1nc(CN2CCOC(CNc3cccnn3)C2)cs1 (centres undefined),3.73,27.3
NC(=O)c1cc(C2CCCN(C(=O)CCc3cscn3)C2)n[nH]1 (centres undefined),-4.07,-14.1
CC(C)CC(=O)N1CCN(C(=O)N(C)C)CC2(CC(=O)N(C)C2)C1 (centres undefined),1.73,1.92
COCc1nc(C(=O)NS(=O)(=O)c2ccc(C)s2)cs1,0.678,-34.1
CCCNC(=O)Cn1cc(-c2ccccc2)cn1,-2.52,-0.0685
Cn1cc(CN2CC[C@@H]3[C@@H](CCC(=O)N3CCc3c[nH]cn3)C2)cn1,-1.44,-37.6
CNc1cc(C2CCCN2C(=O)c2ccc3oc(=O)n(C)c3c2)ccn1 (centres undefined),4.04,7
O=C(NCCNC(=O)N1CCC(c2ccccc2)C1)C1CC1 (centres undefined),-0.747,-19.2
Cc1ncnc(NCc2cc3n(n2)CCCN(S(C)(=O)=O)C3)c1C,0.518,12.4
Cc1cnn(C2CCCN(C(=O)C3=NN(C)C(=O)CC3)C2)c1 (centres undefined),3.95,3.74
CNC(=O)N1CC[C@@H]2CN(Cc3cccnc3)S(=O)(=O)[C@@H]2CC1,1.91,-0.136
Cc1ncsc1C(=O)N1CCCC(c2noc(C(C)C)n2)C1 (centres undefined),-6.6,-6.13
Cc1cnn(CC2CCCN2C(=O)c2cnc3n[nH]c(C)c3c2)c1 (centres undefined),-3.6,-40.6
CC(C)Cc1nc(OCC(N)=O)c(C#N)c2c1CCC2,2.64,-13.7
CCc1noc(C2CCCCN2C(=O)c2nnc3ccccc3n2)n1 (centres undefined),1.83,-8.75
COc1ccc(COCC(O)CNC(=O)c2cc(C)cc(C)c2)cc1 (centres undefined),-0.859,-16.6
CN(C)CCOCC1CN(CC2CCOCC2)Cc2nnn(C)c21 (centres undefined),-1.11,-12.4
CC(C)c1cc(C(=O)N(C)Cc2cccc3ncccc23)n(C)n1,-4.72,-15
CCCS(=O)(=O)N1CCN(c2ccnc(N3CCCC3)n2)CC1,2.06,-50.6
Cc1nc(C)n(CC2CCCN(Cc3ccc(C(N)=O)cc3)C2)n1 (centres undefined),-5.85,20.8
CN1CC(c2ccccc2)CC2(CCN(CC(=O)N(C)C)CC2)C1 (centres undefined),-3.52,15.8

Compound,Percent Effect [1] [%],Percent Effect [2] [%]
CNS(=O)(=O)CCCN1CCCC1c1cc(C)on1 (centres undefined),1.49,5.74
CCOC(=O)CCC(=O)N1CCC(Oc2ccc(C(F)(F)F)cn2)CC1,-1.91,12.6
COCc1ccc(CN2CCC(O)(Cn3ccc4ncccc43)CC2)o1,0.485,-34.6
CCc1nccn1C1CCCN(C(=O)c2cnn(C)c2C2CC2)C1 (centres undefined),-4.23,21.1
O=S(=O)(Nc1cnn(C2CCOCC2)c1)c1ccc(F)c(F)c1,3.75,1.76
Cn1ccnc1CN1CCC2(CC1)CC(NC(=O)c1ccccn1)CO2 (centres undefined),2.38,-19.4
Cc1nc(CNCC2CN(C)CCO2)cs1 (centres undefined),-3.4,-38.1
O=C(CSc1nc2c(cnn2CCO)c(=O)[nH]1)N1CCCCCC1,-7.88,-8.39
CC(C)NC(=O)N1CCC2(CC(C(=O)NCc3cccnc3)=NO2)C1 (centres undefined),2.53,-11.6
CC(CN1CCOCC1)NC(=O)NCc1ccc(Cl)s1 (centres undefined),2.25,-2.94
Cc1noc(C2CCCN(C(=O)c3ccc(Br)cc3F)C2)n1 (centres undefined),-4.41,20.7
O=C(NC[C@]1(O)CN(Cc2ccccc2F)C[C@H]1O)c1ccccn1,7.9,19.5
CN(Cc1ccc(Cl)s1)C1CCCN(c2cccnn2)C1 (centres undefined),2.31,-15
CCCc1cc(NC2CCc3ncnn3C2)n2ncnc2n1 (centres undefined),-2.01,1.41
O=C(O)[C@@H]1CN(C(=O)c2cc(C3CC3)n[nH]2)C[C@H]1c1cccc(F)c1,-3.42,-8.72
COCCN(C)C(=O)Cn1cccc(OC)c1=O,49.9,-42.8
CCc1nc(CN(C(C)=O)C2CCN(Cc3cnc(C)cn3)C2)no1 (centres undefined),-0.742,-16.6
Cn1cc(CN2CCc3onc(COc4cccnc4)c3C2)cn1,-6.13,-65.9
CC(C)c1ncc2c(n1)CN(Cc1cccc(C#N)c1)CC2,0.9,-1.08
Cc1ncsc1CN1CC[C@H]2OCC[C@@]2(C(=O)NC(C)C)C1,2.43,-7.46
Cc1cc(C)n(CC2CCCN2CCCS(N)(=O)=O)n1 (centres undefined),-0.589,-25.1
NC(=O)COc1ccc(CNCc2ccc(F)cc2F)cc1,-4.09,-18.8
CCC(C)NC(=O)NCCCn1nc2ccccn2c1=O (centres undefined),1.23,22.8
O=C1CC[C@H]2[C@H](CCN2C(=O)C2CCCO2)N1CCN1CCCC1 (some centres undefined),-1.39,4.3
COc1ccc(-n2ncc(C(=O)NCC3COC(C)(C)O3)c2N)cc1 (centres undefined),-2.49,7.2
COCc1cncc2c1CCN(C(=O)c1ccc(C)o1)C2,8.15,-6.15

# From ChEMBL document CHEMBL3988442, “University of Dundee, Small-Polar-MMV Screening Library” (2021)
